Values joined by “and” are separate entries in the source; they are usually repeats but may differ in a detail not shown here. Equal values may be shown once.

Chain of Fibroblast growth factor receptor 2 (Homo sapiens) (P21802 22-821 limits assumed): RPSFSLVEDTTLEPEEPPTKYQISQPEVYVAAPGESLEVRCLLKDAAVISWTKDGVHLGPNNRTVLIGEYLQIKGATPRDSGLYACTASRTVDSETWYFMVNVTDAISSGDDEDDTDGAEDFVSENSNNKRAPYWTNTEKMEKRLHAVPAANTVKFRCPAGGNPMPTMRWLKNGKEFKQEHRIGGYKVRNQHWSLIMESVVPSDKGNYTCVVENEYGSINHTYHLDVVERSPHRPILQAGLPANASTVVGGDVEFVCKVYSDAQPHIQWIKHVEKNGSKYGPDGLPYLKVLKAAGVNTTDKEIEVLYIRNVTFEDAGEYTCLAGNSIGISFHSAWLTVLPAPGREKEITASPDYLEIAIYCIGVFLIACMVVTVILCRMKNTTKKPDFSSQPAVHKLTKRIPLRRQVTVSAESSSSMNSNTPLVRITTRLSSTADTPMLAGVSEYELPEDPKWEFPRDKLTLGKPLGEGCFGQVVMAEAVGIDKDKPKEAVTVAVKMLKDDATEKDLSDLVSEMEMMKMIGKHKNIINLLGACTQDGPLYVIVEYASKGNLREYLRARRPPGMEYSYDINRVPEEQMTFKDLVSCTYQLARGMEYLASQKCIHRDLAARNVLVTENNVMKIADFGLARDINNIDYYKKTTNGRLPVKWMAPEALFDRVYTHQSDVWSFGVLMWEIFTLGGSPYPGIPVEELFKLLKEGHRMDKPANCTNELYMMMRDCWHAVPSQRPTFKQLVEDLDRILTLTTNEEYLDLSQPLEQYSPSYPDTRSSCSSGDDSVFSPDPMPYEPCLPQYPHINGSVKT

The first test deals with Fibroblast growth factor receptor 1 (Homo sapiens) (UniProt P11362). Particulars: at 1 µM.
Chain of Fibroblast growth factor receptor 1 (Homo sapiens) (P11362 22-822 limits assumed): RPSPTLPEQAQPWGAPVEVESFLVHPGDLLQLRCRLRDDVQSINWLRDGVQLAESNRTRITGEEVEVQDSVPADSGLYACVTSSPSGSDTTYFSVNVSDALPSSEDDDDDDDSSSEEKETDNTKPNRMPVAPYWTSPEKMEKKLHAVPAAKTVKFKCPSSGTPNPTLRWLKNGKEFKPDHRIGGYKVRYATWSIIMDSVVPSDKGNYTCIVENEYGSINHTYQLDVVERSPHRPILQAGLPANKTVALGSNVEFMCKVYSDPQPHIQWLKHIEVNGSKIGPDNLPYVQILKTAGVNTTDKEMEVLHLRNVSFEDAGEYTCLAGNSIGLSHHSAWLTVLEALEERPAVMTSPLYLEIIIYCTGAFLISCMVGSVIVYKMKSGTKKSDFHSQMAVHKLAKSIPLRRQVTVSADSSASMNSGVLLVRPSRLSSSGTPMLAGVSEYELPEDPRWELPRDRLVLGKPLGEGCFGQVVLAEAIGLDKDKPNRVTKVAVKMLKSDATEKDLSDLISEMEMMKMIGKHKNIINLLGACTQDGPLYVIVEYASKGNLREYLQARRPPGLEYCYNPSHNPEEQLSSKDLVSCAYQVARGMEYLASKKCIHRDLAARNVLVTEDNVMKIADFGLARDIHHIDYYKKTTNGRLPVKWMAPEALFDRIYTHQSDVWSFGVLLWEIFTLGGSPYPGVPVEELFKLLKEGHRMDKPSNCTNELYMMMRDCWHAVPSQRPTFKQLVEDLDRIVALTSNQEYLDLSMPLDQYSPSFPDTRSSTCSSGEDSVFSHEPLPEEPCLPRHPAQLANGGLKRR
Regarding `NS(=O)(=O)c1ccc(N/N=C2\C(=O)Nc3ccc(C(=O)NCc4ccncc4)cc32)cc1`, the inhibition – broadly, the change of the read-out against control, counted positive when it falls – came out at 5.51%.

Regarding `Nc1nccc(-c2c(-c3ccc(F)cc3)ncn2C2CCNCC2)n1`, the inhibition was -4.83% and 1.62%.

Turning to `CCOc1ccc2c(-c3ccnc(Nc4cc(OC)cc(C(F)(F)F)c4)n3)cnn2n1`, the inhibition was -0.38%.

`CS(=O)(=O)CCNCc1ccc(-c2ccc3ncnc(Nc4ccc(OCc5cccc(C(F)(F)F)c5)cc4)c3c2)o1`: the inhibition stood at 10.8%.

Consider `Fc1ccc(Nc2nccc(-c3c(-c4ccc(C(F)(F)F)cc4)nn4ncccc34)n2)cc1F`, for which the inhibition was 4.6%.

As to `COc1cccc(-n2ncc3c(N/N=C/c4ccc(C(=O)NCCN(C)C)cc4)ncnc32)c1`, the inhibition is 9.7%.

On to `CCn1c(-c2nonc2N)nc2cncc(C(=O)NCCNC)c21`, for which the inhibition turned out to be 4.72%.

For `COc1cc(Nc2ncc(-c3ccccc3)o2)cc(OC)c1`, the inhibition is 7.89%.

Take `O=C1Nc2ccccc2/C1=C1\CCc2cc(O)ccc21`: the inhibition amounted to 23.5%.

Take `CS(=O)(=O)CCNCc1ccc(-c2ccc3ncnc(Nc4ccc(OCc5ccccc5)cc4)c3c2)o1`: the inhibition came to 3.85%.

For `FC(F)(F)CNc1nccc(-c2cnn3ncccc23)n1`, the inhibition worked out at 2.89%.

On to `Cc1c2ccc(N(C)c3ccnc(Nc4cccc(S(N)(=O)=O)c4)n3)cc2nn1C`, for which the inhibition stood at 62.6%.

On to `CN1CCC(n2cnc(-c3ccc(F)cc3)c2-c2ccnc(NCCO)n2)CC1`, for which the inhibition was -2.05%.

In the case of `NS(=O)(=O)c1cccc(N/C=C2\C(=O)Nc3ccccc32)c1`, the inhibition was 8.92%.

For `CNC(=O)c1ncccc1Nc1nc(Nc2cc3c(cc2OC)CCCN3C(=O)CN(C)C)nc2[nH]ccc12`, the inhibition came to 3.03%.

Consider `COc1c(C(N)=O)cc(-c2ccc(Cl)cc2)cc1-c1ccc(S(N)(=O)=O)cc1`, for which the inhibition worked out at 7.58%.

Take `COc1ccccc1-c1cc(/C=C2\C(=O)Nc3ncc(Br)cc32)cc(Br)c1O`: the inhibition was determined as 14%.

`COc1cc2c(cc1Nc1nc(Nc3cccc(F)c3C(N)=O)c3cc[nH]c3n1)N(C(=O)CN1CCN(C(C)C)CC1)CC2`: the inhibition came out at 2.78%.

Consider `COc1ccc(-c2nn3ncccc3c2-c2ccnc(Nc3ccc(F)c(F)c3)n2)cc1`, for which the inhibition turned out to be 0.84%.

Turning to `Cc1cc(O)cc(C)c1/C=C/c1cncc(C(N)=O)c1`, the inhibition was 7.91%.

For the molecule `Cc1nnc(-c2cccc(-c3ccc(C(=O)NCC4CC4)cc3)c2)o1`, the inhibition was found to be 0.61%.

With `O=C(O[C@H]1CN[C@H](C#Cc2cc3ncnc(Nc4ccc5c(cnn5Cc5ccccc5)c4)c3s2)C1)N1CCOCC1`, the inhibition is -1.28%.

Take `CC(C)c1ccc(-c2cc(-c3c[nH]nc3-c3ccccn3)ccn2)cc1`: the inhibition was determined as 1.8%.

With `COC(=O)Nc1nc2ccc(Oc3ccc(NC(=O)Nc4cc(C(F)(F)F)ccc4F)cc3)cc2s1`, the inhibition was found to be 16.9%.

As to `CC1=C(C(=O)Nc2ccc3[nH]ncc3c2)C(c2ccc(F)cc2)N=C(c2ccc(C(F)(F)F)nc2)N1` (configuration not stated), the inhibition was 7.75%.

On to `Cc1cc(O)cc(C)c1/C=C/c1cncc(C(=O)OC(C)(C)C)c1`, for which the inhibition worked out at 3.93%.

Consider `COC(=O)Nc1nc2cc(Oc3ccc(NC(=O)Nc4ccccc4)cc3)ccc2[nH]1`, for which the inhibition was 1.47%.

Turning to `CC1(C)CC(n2cnc(-c3ccc(F)cc3)c2-c2ccnc(N)n2)CC(C)(C)N1`, the inhibition turned out to be 1.68%.

On to `COc1cc(N2CCN(C(C)C)CC2)ccc1Nc1nc(Nc2cccc3ncccc23)c2cc[nH]c2n1`, for which the inhibition is -4.83%.

Turning to `c1ccc(-c2n[nH]cc2-c2ccnc(-c3ccc(OCCn4ccnc4)cc3)c2)nc1`, the inhibition turned out to be 3.09%.

For the molecule `Nc1ncnc2occ(-c3ccc(NC(=O)Nc4cc(C(F)(F)F)ccc4F)cc3)c12`, the inhibition is 29.8% and 19.3%.

Another test has as its target Fibroblast growth factor receptor 2 (Homo sapiens) (UniProt P21802). Conditions: at 0.1 µM.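 Note: values are mean percent inhibition of FGFR2 kinase, measured within the GSK Published Kinase Inhibitor Set (PKIS) screening panel.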
Turning to `NS(=O)(=O)c1ccc(N/N=C2\C(=O)Nc3ccc(C(=O)NCc4ccncc4)cc32)cc1`, the inhibition worked out at 1.27%.

Take `Nc1nccc(-c2c(-c3ccc(F)cc3)ncn2C2CCNCC2)n1`: the inhibition was -3.3% and 0.04%.

Turning to `CCOc1ccc2c(-c3ccnc(Nc4cc(OC)cc(C(F)(F)F)c4)n3)cnn2n1`, the inhibition was -1.84%.

As for `CS(=O)(=O)CCNCc1ccc(-c2ccc3ncnc(Nc4ccc(OCc5cccc(C(F)(F)F)c5)cc4)c3c2)o1`, the inhibition stood at 6.07%.

For the molecule `Fc1ccc(Nc2nccc(-c3c(-c4ccc(C(F)(F)F)cc4)nn4ncccc34)n2)cc1F`, the inhibition is 5.3%.

On to `COc1cccc(-n2ncc3c(N/N=C/c4ccc(C(=O)NCCN(C)C)cc4)ncnc32)c1`, for which the inhibition was 5.08%.

Take `CCn1c(-c2nonc2N)nc2cncc(C(=O)NCCNC)c21`: the inhibition came out at 3.81%.

As for `COc1cc(Nc2ncc(-c3ccccc3)o2)cc(OC)c1`, the inhibition stood at 3.62%.

For `O=C1Nc2ccccc2/C1=C1\CCc2cc(O)ccc21`, the inhibition was 9.87%.

As to `CS(=O)(=O)CCNCc1ccc(-c2ccc3ncnc(Nc4ccc(OCc5ccccc5)cc4)c3c2)o1`, the inhibition is 3.26%.

With `FC(F)(F)CNc1nccc(-c2cnn3ncccc23)n1`, the inhibition was 4.25%.

With `Cc1c2ccc(N(C)c3ccnc(Nc4cccc(S(N)(=O)=O)c4)n3)cc2nn1C`, the inhibition was 50%.

Consider `CN1CCC(n2cnc(-c3ccc(F)cc3)c2-c2ccnc(NCCO)n2)CC1`, for which the inhibition was found to be 3.73%.

Regarding `NS(=O)(=O)c1cccc(N/C=C2\C(=O)Nc3ccccc32)c1`, the inhibition came to 7.77%.

Turning to `CNC(=O)c1ncccc1Nc1nc(Nc2cc3c(cc2OC)CCCN3C(=O)CN(C)C)nc2[nH]ccc12`, the inhibition worked out at 6.69%.

On to `COc1c(C(N)=O)cc(-c2ccc(Cl)cc2)cc1-c1ccc(S(N)(=O)=O)cc1`, for which the inhibition amounted to 5.92%.

For the molecule `COc1ccccc1-c1cc(/C=C2\C(=O)Nc3ncc(Br)cc32)cc(Br)c1O`, the inhibition came out at 6.66%.

For the molecule `COc1cc2c(cc1Nc1nc(Nc3cccc(F)c3C(N)=O)c3cc[nH]c3n1)N(C(=O)CN1CCN(C(C)C)CC1)CC2`, the inhibition worked out at 5.89%.

`COc1ccc(-c2nn3ncccc3c2-c2ccnc(Nc3ccc(F)c(F)c3)n2)cc1`: the inhibition came to 5.14%.

As to `Cc1cc(O)cc(C)c1/C=C/c1cncc(C(N)=O)c1`, the inhibition came to 2.08%.

As to `Cc1nnc(-c2cccc(-c3ccc(C(=O)NCC4CC4)cc3)c2)o1`, the inhibition came to 4.95%.

Turning to `O=C(O[C@H]1CN[C@H](C#Cc2cc3ncnc(Nc4ccc5c(cnn5Cc5ccccc5)c4)c3s2)C1)N1CCOCC1`, the inhibition was -0.61%.

Turning to `CC(C)c1ccc(-c2cc(-c3c[nH]nc3-c3ccccn3)ccn2)cc1`, the inhibition was -0.22%.

For `COC(=O)Nc1nc2ccc(Oc3ccc(NC(=O)Nc4cc(C(F)(F)F)ccc4F)cc3)cc2s1`, the inhibition is 2.26%.

Regarding `CC1=C(C(=O)Nc2ccc3[nH]ncc3c2)C(c2ccc(F)cc2)N=C(c2ccc(C(F)(F)F)nc2)N1` (configuration not stated), the inhibition stood at 4.37%.

In the case of `Cc1cc(O)cc(C)c1/C=C/c1cncc(C(=O)OC(C)(C)C)c1`, the inhibition was 1.65%.

In the case of `COC(=O)Nc1nc2cc(Oc3ccc(NC(=O)Nc4ccccc4)cc3)ccc2[nH]1`, the inhibition was 1.69%.

As for `CC1(C)CC(n2cnc(-c3ccc(F)cc3)c2-c2ccnc(N)n2)CC(C)(C)N1`, the inhibition was -0.84%.

On to `COc1cc(N2CCN(C(C)C)CC2)ccc1Nc1nc(Nc2cccc3ncccc23)c2cc[nH]c2n1`, for which the inhibition is -2.09%.

`c1ccc(-c2n[nH]cc2-c2ccnc(-c3ccc(OCCn4ccnc4)cc3)c2)nc1`: the inhibition came to 0.47%.

Consider `Nc1ncnc2occ(-c3ccc(NC(=O)Nc4cc(C(F)(F)F)ccc4F)cc3)c12`, for which the inhibition is 14.1% and 7.78%.

These data come from ChEMBL document CHEMBL1961873, “Compounds: GSK PKIS; Assays: Nanosyn kinase panel” (2012).
